Results filed as inconclusive are left out. Entries that show only a call come without a potency. Activity calls are given as the source filed them. Unless noted, calls follow the shape of the dose curve; as a rule, active = well fitted curve in the direction sought with a large enough effect in the repeat runs; inconclusive = weak or mixed curves; inactive = no such curve, though single readings can be large; an effect the other way counts as inactive or inconclusive.
Columns and labels:
[1] = qHTS assay to identify small molecule antagonists of the estrogen related receptor (ERR) signaling pathway (AID 1224819; also: nearly all actives have a fitted effect of over 50% in size; also: potency is read from the fitted curve at half-maximal effect); details: ERR reporter cell line, luciferase inhibition; series mostly up to 46.1 µM
Outline: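 Luminescence readout (One-Glo, 30 min, RT) of ERR cell line after 18 h compound exposure at 37 C; cells seeded 2,000/well, pre-incubated 6 h, compounds pinned from DMSO stocks.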

[2] = qHTS assay to identify small molecule agonists of the estrogen related receptor (ERR) signaling pathway (AID 1224820); details: ERR reporter cell line, luciferase agonist mode; series mostly up to 46.1 µM; also: potency is read from the fitted curve at half-maximal effect
Outline: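 ERR reporter cell line (from NTP), 2,000 cells/well, incubated 6 h before compound addition, then 18 h at 37 C. Luminescence measured 30 min after One-Glo reagent at room temperature.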

[3] = qHTS assay to identify small molecule agonists of the estrogen related receptor signaling pathway with the pleiotropic PPARgamma coactivator (PGC) (AID 1224823); details: ERR/PGC reporter cell line, luciferase agonist mode; series mostly up to 46.1 µM; also: potency is read from the fitted curve at half-maximal effect
Outline: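 PGC/ERR reporter cells seeded 6 h, then exposed to compounds (23 nL in DMSO) for 18 h at 37 C. One-Glo luciferase luminescence read after 30 min at room temperature.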

[4] = test system: estrogen-related receptor alpha (ERRalpha) with PGC-1alpha coactivator, human; test: qHTS assay to identify small molecule antagonists of the estrogen related receptor signaling pathway with the pleiotropic PPARgamma coactivator (PGC) (AID 1224821; calls by dose curve; also: nearly all actives have a fitted effect of over 50% in size; also: potency is read from the fitted curve at half-maximal effect); details: ERR/PGC reporter cell line, luciferase, antagonist mode; series mostly up to 46.1 µM
Outline: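 PGC/ERR reporter cell line, plated 6 h before compound addition, then exposed 18 h at 37 °C. Luciferase activity read by luminescence 30 min after One-Glo addition; decrease indicates antagonism.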

[5] = qHTS assay to identify small molecule antagonists of the estrogen related receptor signaling pathway with the pleiotropic PPARgamma coactivator (PGC) cell viability counter screen (AID 1224822; also: potency is read from the fitted curve at half-maximal effect); details: ERR/PGC reporter cell line viability counter screen; series mostly up to 46.1 µM
Outline: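 PGC/ERR cells were plated at 2,000 per well and allowed 6 h to settle before compound addition. Following 17.5 h at 37 C, CellTiter-Fluor reagent was added and fluorescence was read 30 min later.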

[6] = qHTS assay to identify small molecule antagonists of the estrogen related receptor (ERR) signaling pathway - cell viability counter screen (AID 1224818); details: ERR reporter cell line viability counter screen; series mostly up to 46.1 µM
Outline: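 After a 6 h pre-incubation, ERR cells were dosed by pin tool with compounds, positive/negative controls or DMSO alone. Following 17.5 h at 37 C and 30 min with CellTiter-Fluor, fluorescence was recorded.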

[7] = qHTS assay to identify small molecule antagonists of the estrogen related receptor (ERR) signaling pathway from Tox21 library - cell viability counter screen (AID 1224834); details: ERR reporter cells viability, CellTiter-Fluor, 17.5 h; series mostly up to 92.4 µM; also: potency is read from the fitted curve at half-maximal effect; nearly all actives have a fitted effect of over 30% in size
Outline: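 After 17.5 h of compound exposure at 37 C, ERR cells are incubated with CellTiter-Fluor for 30 min and fluorescence intensity serves as the viability measure.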

[8] = qHTS assay to identify small molecule agonists of the constitutive androstane receptor (CAR) signaling pathway - cell viability counter screen (AID 1224836); details: HepG2-CYP2B6-hCAR viability, CellTiter-Fluor, 23 h, PK11195 added to every well; series mostly up to 92.4 µM; also: potency is read from the fitted curve at half-maximal effect; nearly all actives have a fitted effect of over 45% in size
Outline: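 Multiplexed viability check: HepG2-CYP2B6-hCAR cells, 15-point compound dosing, 0.75 uM PK11195 final, 23 h at 37 C, CellTiter-Fluor fluorescence.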

For `O=C(c1ccc(Cl)cc1)N1CCN(c2ccc([N+](=O)[O-])c3ncccc23)CC1`, the Potency [1] was 7.5 µM (active), the Potency [2] was “inactive” and the Potency [3] was “inactive”.

With `OCC1O[C@H]([S-])C(O)[C@@H](O)[C@@H]1O.[Au+]` (stereo partly drawn) the Potency [1] was 22 µM (active), the Potency [2] was “inactive” and the Potency [4] was 5.11 µM (active). The Potency [5] was 9.08 µM (active) and the Potency [3] was “inactive”.

With `COc1ccc(/C=C2\COc3ccc(C)cc3C2=O)cc1O` the Potency [1] was “inactive”, the Potency [2] was 1.19 µM (active) and the Potency [4] was “inactive”. For the same compound, the Potency [5] was “inactive”.

For `COc1cc(OC)cc(-c2cc3cnc(N)nc3nc2NC(=O)NC(C)(C)C)c1`, the Potency [1] was 20.3 µM (active), the Potency [2] was “inactive” and the Potency [5] was “inactive”. For the same compound, the Potency [3] was “inactive”.

In the case of `CCCCC[C@H](CC(=O)NO)C(=O)N[C@H](C(=O)N1CCC[C@H]1CO)C(C)C`, the Potency [1] is reported as 5.11 µM (active), the Potency [2] is reported as “inactive” and the Potency [4] is reported as 10.2 µM (active). The Potency [5] was “inactive” and the Potency [3] was “inactive”.

For `COc1ccc(C(=O)/C(Cc2cc(OC)c(OC)c(OC)c2)=C(\C(=O)O)c2ccc3c(c2)OCO3)cc1`, the Potency [1] was 10.2 µM (active), the Potency [2] was “inactive” and the Potency [5] was 18.8 µM (active). The Potency [3] was “inactive”.

With `O=C1c2ccccc2C(=O)c2c(NCCc3ccc(O)cc3)ccc(NCCc3ccc(O)cc3)c21` the Potency [1] was 18.1 µM (active), the Potency [2] was “inactive” and the Potency [4] was “inactive”. The Potency [5] was 11.9 µM (active) and the Potency [3] was “inactive”.

With `CN(C)c1cc2c(Nc3ccc4c(cnn4Cc4ccccc4)c3)ncnc2cn1` the Potency [1] was 13.3 µM (active), the Potency [2] was “inactive” and the Potency [3] was “inactive”.

In the case of `O=C1c2ccccc2-c2n[nH]c3cccc1c23`, the Potency [1] is reported as 26.6 µM (active), the Potency [2] is reported as “inactive” and the Potency [4] is reported as “inactive”. The Potency [3] was “inactive”.

For `COc1cc(NS(C)(=O)=O)ccc1Nc1c2ccccc2nc2ccccc12`, the Potency [1] was 0.779 µM (active), the Potency [2] was “inactive” and the Potency [4] was “inactive”. For the same compound, the Potency [5] was 18.1 µM (active).

With `CCN(CC)CCOc1ccc(Nc2ncc3cc(-c4c(Cl)cccc4Cl)c(=O)n(C)c3n2)cc1` the Potency [1] was 9.08 µM (active), the Potency [2] was “inactive” and the Potency [4] was “inactive”. For the same compound, the Potency [3] was 0.0908 µM (active).

With `Nc1ncnc2c1c(-c1ccc(Oc3ccccc3)cc1)cn2C1CCCC1` the Potency [1] was 11.9 µM (active), the Potency [2] was “inactive” and the Potency [4] was “inactive”. For the same compound, the Potency [3] was “inactive”.

In the case of `CCCC(=O)NCCc1c2n(c3ccc(OC)cc13)CCCc1ccccc1-2`, the Potency [1] is reported as 20.3 µM (active), the Potency [2] is reported as “inactive” and the Potency [3] is reported as “inactive”.

In the case of `CCCCOC(=O)NS(=O)(=O)c1sc(CC(C)C)cc1-c1ccc(Cn2c(CC)nc3c(C)cc(C)nc32)cc1`, the Potency [1] is reported as 11.9 µM (active), the Potency [2] is reported as “inactive” and the Potency [3] is reported as “inactive”.

For `Cc1nc(N=Nc2cc(S(=O)(=O)O)c3cc([N+](=O)[O-])cc(S(=O)(=O)O)c3c2)c(COP(=O)(O)O)c(C=O)c1O`, the Potency [1] was “inactive”, the Potency [2] was “inactive” and the Potency [4] was “inactive”. The Potency [3] was “inactive”.

With `NC(N)=NC(=O)c1nc(Cl)c(N2CCCCCC2)nc1N` the Potency [1] was 11.9 µM (active), the Potency [2] was “inactive” and the Potency [4] was “inactive”. For the same compound, the Potency [3] was “inactive”.

With `O=[N+]([O-])c1ccc(-c2nc(-c3ccc(F)cc3)c(-c3ccncc3)[nH]2)cc1` the Potency [1] was 13.3 µM (active), the Potency [2] was “inactive” and the Potency [3] was “inactive”.

In the case of `Cc1ccc(S(=O)(=O)/C=C/C#N)cc1`, the Potency [1] is reported as “inactive”, the Potency [2] is reported as 17.4 µM (active) and the Potency [4] is reported as “inactive”. The Potency [3] was 15.5 µM (active).

For `Fc1ccc(C(OCCCc2cnc[nH]2)c2ccc(F)cc2)cc1`, the Potency [1] was 13.9 µM (active), the Potency [2] was “inactive” and the Potency [4] was 10.2 µM (active). The Potency [3] was “inactive”.

For `CCc1ccc(/C=C2/SC(=S)NC2=O)cc1`, the Potency [1] was “inactive”, the Potency [2] was “inactive” and the Potency [3] was “inactive”.

For `CC(=O)[C@]1(O)Cc2c(O)c3c(c(O)c2[C@@H](O[C@H]2C[C@H](N)[C@H](O)[C@H](C)O2)C1)C(=O)c1ccccc1C3=O`, the Potency [6] was “inactive”, the Potency [7] was 1.06 µM (active) and the Potency [8] was 2.66 µM (active).

With `Oc1cc2c(c(Cl)c1O)CCNCC2c1ccccc1` (stereo not drawn) the Potency [1] was 8.41 µM (active), the Potency [2] was “inactive” and the Potency [3] was “inactive”.

For `O=C1NCc2c1c1c3ccccc3[nH]c1c1[nH]c3ccccc3c21`, the Potency [1] was 2.76 µM (active), the Potency [2] was “inactive” and the Potency [4] was “inactive”. The Potency [3] was “inactive”.

With `C=CCc1cccc(/C=N/NC(=O)CN2CCN(Cc3ccccc3)CC2)c1O` the Potency [1] was 3.9 µM (active), the Potency [2] was “inactive” and the Potency [3] was “inactive”.

In the case of `O=C(O)c1cc([N+](=O)[O-])ccc1NCCCc1ccccc1`, the Potency [1] is reported as “inactive”, the Potency [2] is reported as “inactive” and the Potency [4] is reported as “inactive”. The Potency [3] was “inactive”.

For `NC[C@@H]1O[C@H](C23CC4CC(CC(C4)C2)C3)Cc2c1ccc(O)c2O`, the Potency [1] was 22.8 µM (active), the Potency [2] was “inactive” and the Potency [4] was “inactive”. For the same compound, the Potency [3] was “inactive”.

With `Cn1c(=O)c(-c2c(Cl)cccc2Cl)cc2cnc(Nc3ccc(N4CCOCC4)cc3)nc21` the Potency [1] was 4.38 µM (active), the Potency [2] was “inactive” and the Potency [4] was “inactive”. For the same compound, the Potency [3] was 0.0531 µM (active).

For `CC(C)(C)c1ccc(S(=O)(=O)/C=C/C#N)cc1`, the Potency [1] was “inactive”, the Potency [2] was “inactive” and the Potency [3] was “inactive”.

In the case of `CCN(c1nc(N)c(C(=O)N=C(N)N)nc1Cl)C(C)C`, the Potency [1] is reported as 9.81 µM (active), the Potency [2] is reported as “inactive” and the Potency [3] is reported as “inactive”.

Reference: PubChem BioAssay (Tox21)
